Source: PubChem BioAssay AID1159580 (chemical genetic matrix, 2015)
Screen size: about 5,500 compounds; about 2,000 (36%) were called active. Not shown: some 18% with an inconclusive outcome. Rule as the data show it: active = normalized growth mostly below about 0.91 (no sharp cut-off); inconclusive = no clear call, values can overlap the other calls; inactive = mostly above about 0.92. Some of the results follow.

Assay: chemical genetic growth profiling, strain panel (AID 1159580);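 also: tested at 20 µM; growth read once vehicle control cultures reached saturation at 30 °C; 1 = growth at the plate median or of vehicle wells; lower values mean less growth of the strain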
Conditions: growth OD

Measured: normalized growth

O=[N+]([O-])c1ccc(O)c([N+](=O)[O-])c1
inactive: S. cerevisiae deletion strains, locus YLR039C, strain RIC1, hits give low values 0.841 | S. cerevisiae deletion strains, locus YLR262C, strain YPT6, hits give low values 0.932 | S. cerevisiae deletion strains, locus YLR342W, strain FKS1 (second series), hits give low values 0.851 | S. cerevisiae deletion strains, locus YLR357W, strain rsc2, hits give low values 0.855 | S. cerevisiae deletion strains, locus YMR125W, strain sto1, hits give low values 0.898 | S. cerevisiae deletion strains, locus YMR307W, strain GAS1, hits give low values 0.819 | S. cerevisiae deletion strains, locus YNL248C, strain rpa49, hits give low values 0.937 | S. cerevisiae deletion strains, locus YOL006C, strain TOP1, hits give low values 0.9 | S. cerevisiae deletion strains, locus YOL012C, strain htz1 0.683 | S. cerevisiae deletion strains, locus YOR106W, strain vam3, hits give low values 0.87 | S. cerevisiae deletion strains, locus YOR270C, strain vph1, hits give low values 0.901
active: S. cerevisiae deletion strains, locus YKL009W, strain mrt4, hits give low values 0.249 | S. cerevisiae deletion strains, locus YKL068W, hits give low values 0.354 | S. cerevisiae deletion strains, locus YKL085W, strain MDH1 (second series), hits give low values 0.192 | S. cerevisiae deletion strains, locus YKL085W, strain MDH1, hits give low values 0.192 | S. cerevisiae deletion strains, locus YKL160W, strain elf1, hits give low values 0.87 | S. cerevisiae deletion strains, locus YKL190W, strain CNB1, hits give low values 0.795 | S. cerevisiae deletion strains, locus YKR001C, strain vps1, hits give low values 0.691 | S. cerevisiae deletion strains, locus YKR026C, strain gcn3, hits give low values 0.77 | S. cerevisiae deletion strains, locus YKR091W, strain srl3, hits give low values 0.808 | S. cerevisiae deletion strains, locus YLL001W, strain dnm1, hits give low values 0.793 | S. cerevisiae deletion strains, locus YLL026W, hits give low values 0.816 | S. cerevisiae deletion strains, locus YLL041C, strain sdh2, hits give low values 0.82 | S. cerevisiae deletion strains, locus YLR027C, strain aat2, hits give low values 0.819 | S. cerevisiae deletion strains, locus YLR058C, strain SHM2, hits give low values 0.802 | S. cerevisiae deletion strains, locus YLR102C, strain apc9, hits give low values 0.691 | S. cerevisiae deletion strains, locus YLR113W, strain HOG1, hits give low values 0.214 | S. cerevisiae deletion strains, locus YLR221C, strain rsa3, hits give low values 0.786 | S. cerevisiae deletion strains, locus YLR258W, strain gsy2, hits give low values 0.843 | S. cerevisiae deletion strains, locus YLR262C, strain YPT6 (second series), hits give low values 0.833 | S. cerevisiae deletion strains, locus YLR268W, strain sec22, hits give low values 0.736 | S. cerevisiae deletion strains, locus YLR320W, strain mms22, hits give low values 0.807 | S. cerevisiae deletion strains, locus YLR330W, strain CHS5, hits give low values 0.733 | S. cerevisiae deletion strains, locus YLR342W, strain FKS1, hits give low values 0.855 | S. cerevisiae deletion strains, locus YLR370C, strain arc18, hits give low values 0.814 | S. cerevisiae deletion strains, locus YLR371W, strain rom2, hits give low values 0.718 | S. cerevisiae deletion strains, locus YLR384C, strain iki3, hits give low values 0.798 | S. cerevisiae deletion strains, locus YLR418C, strain cdc73, hits give low values 0.661 | S. cerevisiae deletion strains, locus YML016C, strain PPZ1, hits give low values 0.79 | S. cerevisiae deletion strains, locus YML032C, strain rad52, hits give low values 0.697 | S. cerevisiae deletion strains, locus YML120C, strain ndi1, hits give low values 0.781 | S. cerevisiae deletion strains, locus YML124C, strain tub3, hits give low values 0.701 | S. cerevisiae deletion strains, locus YMR058W, strain fet3, hits give low values 0.793 | S. cerevisiae deletion strains, locus YMR078C, strain ctf18, hits give low values 0.68 | S. cerevisiae deletion strains, locus YMR129W, hits give low values 0.77 | S. cerevisiae deletion strains, locus YMR205C, strain PFK2, hits give low values 0.852 | S. cerevisiae deletion strains, locus YMR223W, strain ubp8, hits give low values 0.776 | S. cerevisiae deletion strains, locus YMR231W, strain pep5, hits give low values 0.761 | S. cerevisiae deletion strains, locus YMR263W, strain SAP30, hits give low values 0.783 | S. cerevisiae deletion strains, locus YNL067W, strain RPL9B, hits give low values 0.779 | S. cerevisiae deletion strains, locus YNL071W, strain lat1, hits give low values 0.826 | S. cerevisiae deletion strains, locus YNL128W, strain TEP1, hits give low values 0.842 | S. cerevisiae deletion strains, locus YNL153C, strain GIM3, hits give low values 0.786 | S. cerevisiae deletion strains, locus YNL183C, strain NPR1, hits give low values 0.179 | S. cerevisiae deletion strains, locus YNL209W, strain ssb2, hits give low values 0.829 | S. cerevisiae deletion strains, locus YNL233W, strain BNI4, hits give low values 0.75 | S. cerevisiae deletion strains, locus YNL250W, strain rad50, hits give low values 0.265 | S. cerevisiae deletion strains, locus YNL271C, strain bni1, hits give low values 0.31 | S. cerevisiae deletion strains, locus YNL298W, strain CLA4, hits give low values 0.251 | S. cerevisiae deletion strains, locus YNL307C, strain MCK1, hits give low values 0.635 | S. cerevisiae deletion strains, locus YNL322C, strain KRE1 (second series), hits give low values 0.651 | S. cerevisiae deletion strains, locus YNL322C, strain KRE1, hits give low values 0.798 | S. cerevisiae deletion strains, locus YNR049C, strain mso1, hits give low values 0.779 | S. cerevisiae deletion strains, locus YNR052C, strain pop2, hits give low values 0.728 | S. cerevisiae deletion strains, locus YOL147C, strain pex11, hits give low values 0.693 | S. cerevisiae deletion strains, locus YOR001W, strain rrp6, hits give low values 0.841 | S. cerevisiae deletion strains, locus YOR061W, strain CKA2, hits give low values 0.819 | S. cerevisiae deletion strains, locus YOR069W, strain VPS5, hits give low values 0.759 | S. cerevisiae deletion strains, locus YOR070C, strain gyp1, hits give low values 0.836 | S. cerevisiae deletion strains, locus YOR080W, strain dia2, hits give low values 0.812 | S. cerevisiae deletion strains, locus YOR083W, strain WHI5, hits give low values 0.831 | S. cerevisiae deletion strains, locus YOR136W, strain idh2, hits give low values 0.845 | S. cerevisiae deletion strains, locus YOR144C, strain elg1, hits give low values 0.709 | S. cerevisiae deletion strains, locus YOR184W, strain ser1, hits give low values 0.799 | S. cerevisiae deletion strains, locus YOR231W, strain MKK1, hits give low values 0.266 | S. cerevisiae deletion strains, locus YOR265W, strain rbl2, hits give low values 0.832 | S. cerevisiae deletion strains, locus YOR290C, strain snf2, hits give low values 0.826 | S. cerevisiae deletion strains, locus YOR316C, strain cot1, hits give low values 0.726 | S. cerevisiae deletion strains, locus YPL051W, strain arl3, hits give low values 0.843 | S. cerevisiae deletion strains, locus YPL055C, strain LGE1, hits give low values 0.753 | S. cerevisiae deletion strains, locus YPL078C, strain atp4, hits give low values 0.737 | S. cerevisiae deletion strains, locus YPL106C, strain sse1, hits give low values 0.736 | S. cerevisiae deletion strains, locus YPL240C, strain hsp82, hits give low values 0.813 | S. cerevisiae deletion strains, locus YPL241C, strain CIN2, hits give low values 0.812 | S. cerevisiae deletion strains, locus YPL256C, strain CLN2, hits give low values 0.256 | S. cerevisiae deletion strains, locus YPR119W, strain clb2, hits give low values 0.697 | S. cerevisiae deletion strains, locus YPR141C, strain kar3, hits give low values 0.309 | S. cerevisiae deletion strains, locus YPR163C, strain tif3, hits give low values 0.656 | S. cerevisiae deletion strains, locus YPR167C, strain met16, hits give low values 0.719 | S. cerevisiae deletion strains, strain wtn01, hits give low values 0.755 | S. cerevisiae strains, strain wild type, hits give low values 0.799
